# Only some compounds are listed: those with a hit (about 4.2% of all), similar ones and a draw of the others.
# S1P4 antag – human S1P4 receptor antagonism; O95977; S1P4-expressing cells, antagonist mode, reporter read-out; inhibition, % at 4.98 µM; hit rate 0.26% among 220,000; AID 1510; in the data active = inhibition above about 29%;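 also: 0% = wells stimulated with agonist and 100% = vehicle wells without agonist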
# Target sequence (O95977 whole entry, looked up): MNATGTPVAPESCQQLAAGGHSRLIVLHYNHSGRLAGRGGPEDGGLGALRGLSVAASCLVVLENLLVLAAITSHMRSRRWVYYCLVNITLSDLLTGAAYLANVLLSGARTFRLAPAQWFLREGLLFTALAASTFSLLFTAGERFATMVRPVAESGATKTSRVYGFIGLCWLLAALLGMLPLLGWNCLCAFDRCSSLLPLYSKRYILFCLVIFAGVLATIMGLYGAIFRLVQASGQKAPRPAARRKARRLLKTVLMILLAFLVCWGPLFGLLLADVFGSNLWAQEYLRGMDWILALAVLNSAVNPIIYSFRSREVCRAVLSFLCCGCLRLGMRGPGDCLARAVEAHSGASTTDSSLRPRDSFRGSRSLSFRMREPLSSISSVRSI
# CHOP inhibitor – blocks CHOP induction under ER stress | inhibition, % at 10 µM | hit rate 3.8% among 220,000 | CHO-K1 CHOP-promoter luciferase, tunicamycin-induced, 15-18 h;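 active = compounds that reduced the stress-induced luciferase reporter signal by more than about 70% of percent inhibition, limit read from the data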;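 also: 0% = tunicamycin plus vehicle and 100% = wells without tunicamycin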
# Hsp70 act – switches on Hsp70 transcription; activation, % at 10 µM; hit rate 0.04% among 200,000; AID 1203; HeLa Hsp70 promoter luciferase reporter, luminescence; scaled: vehicle 0, proteasome-inhibitor control 100%;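 active = activation above the mean across all tested compounds plus 3 SD, cutoff set per campaign, cut at about 5.5% in these data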;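 also: 100% = MG132 at 30 µM as the positive control and 0% = DMSO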
# S1P4 agonist – human S1P4 receptor agonism; O95977; hit rate 0.35% among 220,000; S1P4-expressing cell line, agonist reporter assay; activation, % at 4.98 µM; in the data active = activation above about 11%;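 also: 0% = DMSO vehicle and 100% = reference agonist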
# Numbers without * were called inactive; x = no result shown.
SMILES,S1P4 antag,CHOP inhibitor,Hsp70 act,S1P4 agonist
COc1ccc(-c2n(CC(=O)OC3CC(C)CCC3C(C)C)c3ccccc3[n+]2C)cc1 (stereo unspecified),9.4,87.5*,0.3,1.2
Cc1ccc(S(=O)(=O)N2CCN(c3nc4ccccc4nc3-n3nc(C)cc3C)CC2)cc1,-0.6,73.2*,-0.4,1.6
O=C(CSc1nc2ccccc2c(=O)n1CCCO)NCc1ccccc1,-3.2,-6.8,-0.2,0.0
CCOC(=O)c1ccc(NS(=O)(=O)c2ccc(SC)cc2)cc1,-4.8,78.0*,0.2,1.9
COc1cc(NS(=O)(=O)c2ccc(NC(=S)NC(=O)/C=C/c3ccc(OC)c(OC)c3)cc2)ncn1,4.5,79.2*,-0.2,0.6
CCOC(=O)c1ccccc1NC(=O)c1n[nH]c(=O)c2ccccc12,-4.0,93.2*,-0.2,1.4
CCOC(=O)c1cnc2ccc(C)cc2c1Nc1ccc(N2CCOCC2)cc1,-12.7,72.4*,0.0,1.2
O=C(Nc1ccc(S(=O)(=O)Nc2nccs2)cc1)c1cc(-c2ccccn2)nc2ccccc12,-3.6,11.1,-0.1,1.0
O=C(/C=C/c1ccc([N+](=O)[O-])cc1)NCc1cccnc1,-9.0,-22.1,-0.3,-1.1
COc1cc(S(=O)(=O)NCCN2CCOCC2)c(OC)cc1Cl,-1.4,78.3*,-0.1,-4.0
O=C(CCC(=O)OCCCC(F)(F)C(F)(F)F)Nc1ccc(Cl)cc1Cl,-0.5,80.1*,-0.2,-2.4
O=C(Cn1nnc(-c2ccccc2)n1)OC1CCOC1=O (stereo unspecified),2.5,19.6,-0.5,-3.6
COc1ccc(/C=N/NC(=O)c2ccoc2C)cc1COc1c(C)cccc1C,-15.9,87.7*,-0.1,1.3
COc1ccc(-n2nnnc2SCC(=O)Nc2cc(OC)c([N+](=O)[O-])cc2C)cc1,-13.8,34.2,0.1,1.7
Cc1cc([N+](=O)[O-])ccc1-c1ccc(C2Nc3ccccc3C(=O)N2O)o1 (stereo unspecified),-17.4,75.7*,0.7,-0.7
O=C(/C=C\Nc1ccc2c(c1)OCO2)c1ccccn1,-3.2,94.9*,-0.4,6.7
O=C(c1ccc(CSc2nc3ccncc3[nH]2)cc1)N1CCN(c2cccc(Cl)c2)CC1,-1.9,83.1*,-0.1,1.8
CC#CCN1c2ccccc2[C@]23C[C@@H](C(=O)OC)N(C(=O)c4cc(C)oc4C)C2=NC(C(=O)OC)=C(C(=O)OC)[C@H]13,x,14.2,x,x
Cc1ccc(NC(=O)Nc2nnc(Cc3ccc([N+](=O)[O-])cc3)s2)cc1,-6.7,75.7*,-0.2,0.2
COc1ccc(C2=NOC(C(=O)Nc3c(C)n(C)n(-c4ccccc4)c3=O)C2)cc1 (stereo unspecified),-7.0,28.1,-0.2,-1.0
COc1ccc2c(c1OC)C(=O)OC2Nc1nc(-c2cc3cc(Br)ccc3oc2=O)cs1 (stereo unspecified),-17.0,71.4*,x,0.3
Cc1ccc(N(Cc2cc(=O)[nH]c3ccccc23)C(=O)c2ccco2)cc1,10.8,72.4*,-0.2,0.2
Cc1cccc2cc(CN(CC3CCCO3)C(=O)c3ccncc3)c(=O)[nH]c12 (stereo unspecified),-2.0,-3.7,-0.2,0.7
Nc1nc(-c2ccc(Cl)cc2)cc(C(F)(F)F)n1,1.3,58.2,0.4,-1.4
CCN(C(=O)COC(=O)COc1ccc2c(C)cc(=O)oc2c1)C1CCS(=O)(=O)C1 (stereo unspecified),-6.5,15.3,-0.3,1.1
SMILES,S1P4 antag,CHOP inhibitor,Hsp70 act,S1P4 agonist
CCNC(=S)N/N=C1\C(=O)c2cccc3cccc1c23,5.3,-9.8,-0.3,-1.3
CCOc1ccc(/C=C2\CCc3ccccc3C2=O)cc1,4.0,10.2,x,1.4
O=C(C1CCN(S(=O)(=O)c2cccc3nsnc23)CC1)N1CCN(c2ccccc2F)CC1,-27.2,2.7,0.0,1.4
NC(=O)CC(NC(=O)Cc1ccc(Br)cc1)c1ccc(NC2CCCCCC2)c([N+](=O)[O-])c1 (stereo unspecified),x,48.5,x,x
CCCCCc1nc2c(=O)n(C)c3ccccc3c2o1,2.4,16.0,0.2,2.0
Cc1cc(C(=O)N(CCC#N)Cc2cccs2)no1,3.3,-2.5,x,-1.0
COc1ccc(NC2=CC(c3ccc(OC)cc3)N(c3ccc(OC)cc3)C2=O)cc1 (stereo unspecified),-20.9,17.9,0.2,0.9
CCc1c(C#N)c(SCCC(=O)Nc2ccc(C)cc2)nc2c1C(=O)CC(C)(C)C2,17.9,85.4*,-0.1,0.4
CCOC(=O)c1sc(NC(=O)Nc2ccccc2Cl)cc1C,-16.6,80.1*,-0.4,0.1
COCCN(CC(=O)NCc1ccc(F)cc1)C(=O)CCC(=O)Nc1nccs1,-15.9,45.4,0.1,2.0
O=c1c2ccccc2[nH]c(=S)n1CCc1ccccc1,-1.3,73.2*,-0.3,0.9
Cc1sc(NC(=O)CCl)c(C(=O)c2ccccc2)c1C,-4.7,107.8*,-0.1,-4.3
Cc1ccc(C(=O)Nc2ccccc2C(=O)NCc2ccccc2)cc1,-5.3,80.2*,0.2,2.5
COc1cc(NC(=O)c2cccs2)c(C(=O)OCC(=O)NCc2ccccc2)cc1OC,-3.2,87.1*,-0.5,-1.5
COc1cc(OC)c(OC)cc1/C=N/Nc1nc2ccccc2[nH]1,8.3,-9.1,x,0.4
O=C(N/N=C/c1cc([N+](=O)[O-])ccc1O)C1CC1,2.2,17.9,x,-0.3
O=C(Nc1cccnc1)c1c(F)cccc1F,7.4,15.4,0.5,-1.5
N#Cc1c(N)nc2c(c1-c1ccco1)CCCCC2,-4.5,x,-0.3,2.2
CCC1CSC(Nc2ccc(C(=O)/C=C/c3ccc(Br)cc3)cc2)=N1 (stereo unspecified),-22.8,89.4*,-0.4,0.0
COc1ccc(-c2[nH]n(-c3ccc([N+](=O)[O-])cc3)c(=O)c2C=NCc2ccncc2)cc1,-11.0,84.8*,0.0,0.3
NC(=O)c1ccc[n+](CC(=O)c2ccc(Br)cc2)c1,2.4,-5.7,0.2,-0.8
CCN(CC)c1ccc(/C=N/Nc2nc3ccccc3[nH]2)c(O)c1,2.1,82.7*,-0.5,-0.2
O=C(CNS(=O)(=O)c1ccc(F)cc1)N1CCN(c2ccccc2)CC1,-12.8,80.2*,-0.3,1.1
COc1ccc(/C=N/NC(=S)Nc2cccc(C(=O)O)c2)cc1,2.3,-13.0,-0.5,0.5
COC(=O)N/N=C/c1cn(Cc2ccc(Cl)cc2Cl)c2ccccc12,-11.6,80.5*,-0.3,1.9
SMILES,S1P4 antag,CHOP inhibitor,Hsp70 act,S1P4 agonist
CC(Nc1cc(N2CCOCC2)ccc1[N+](=O)[O-])c1ccccc1 (stereo unspecified),-7.7,72.8*,-0.2,3.0
O=C(O)CC1(Cc2nc(-c3cccs3)no2)CCCC1,-13.0,-9.8,-0.1,0.6
CCOc1ccc(C2Nc3ccc4ccccc4c3-c3c2c(=O)oc2ccccc32)cc1 (stereo unspecified),-2.8,81.0*,0.6,-1.1
CC(C)(C)Nc1nc(N)nc(Cl)n1,9.6,-7.7,-0.2,-1.9
CC1CCc2c(sc(NC(=O)COC(=O)C3CCCO3)c2C#N)C1 (stereo unspecified),-13.5,-12.1,-0.3,-2.2
O=C1CCCC(O)=C1C1NCCc2ccccc21 (stereo unspecified),3.1,-37.4,-0.3,-5.5

# From PubChem BioAssay
